Assay [1] has as its system Hepatitis C virus NS3 helicase. Description: blockers of NS3h binding to ssDNA – biochemical, fluorescence polarization, LOPAC1280 library, primary screen (AID 687035; in the data active = inhibition above about 37%). Particulars: Purified HCV NS3 helicase, Cy5-dT15 ssDNA binding fluorescence polarization; stronger effect = higher value; concentration not given here. On the technique in general: Fluorescence polarisation rises when a labelled molecule tumbles more slowly, as on binding a larger partner.

Assay [2] in a line: compounds altering Cy5-DNA-NS3h complex signal – biochemical, LOPAC1280, artefact control for HCV NS3 helicase inhibitor project (AID 687037; call rule not given here). Particulars: Cy5-DNA-NS3h complex fluorescence interference counterscreen. Background: Counterscreens check selectivity or assay interference.
Assay [3] in a line: viability loss with induced miR-34 in A549 – imaging, A549 dox-inducible miR-34, nuclei and caspase counts, primary screen (AID 1347080). The note with it: A549 miR-34 inducible, Hoechst nuclei count, 48 h.
Assay [4] can be described thus: blockers of cellular phospholipid synthesis – cell-based, LOPAC library, screen 4, primary screen (AID 1347384; call rule not given here). Particulars: animal cells, phospholipid biosynthesis inhibition screen; at 10 µM.
Assay [5] in a line: galactose survival enhancers in mitochondrial complex I cybrids – cell-based, galactose medium, ATP luminescence, primary screen (AID 1645843;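 active = z-score of at least 1.8 in each of two replicates, scored against plate mean and spread of sample wells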;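 also: positive z means more ATP and so rescue of galactose-driven cybrid death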). Particulars: complex I mutant cybrid cells, 72 h, stronger effect = higher value.
Assay [6] is described as follows: MELAS cybrid and Rieske KO viability enhancers – cell-based, MELAS cybrids, Rieske KO mouse fibroblasts, CellTiter-Glo, primary screen (AID 1508586;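 active = mean z-score across replicates of 1.96 or higher in either the MELAS or the Rieske mutant cell line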;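 also: z relative to plate mean and SD of compound and empty wells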). The note with it: low glucose.
A short description of assay [7]: compounds altering circadian rhythm period length – cell-based, LOPAC library, luminescence reporter (AID 2774; call rule not given here;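 also: values are relative to mean of DMSO wells on each plate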). Particulars: circadian reporter cells, at 7 µM, actives lie on both sides.
Where [8] appears, read: stronger effect = lower value, cell number ratio, induced over uninduced.
Setting [9] is: measured here: relative caspase fold change +Dox/-Dox.
[10] abbreviates: measured here: total cells with miR-34 induction, stronger effect = lower value.
The mark [11] stands for this setting: measured here: total cells without miR-34 induction.
Setting [12] is: MELAS cybrid survival, CellTiter-Glo 48 h, stronger effect = higher value.
Setting [13] is: Rieske KO mouse fibroblast survival, CellTiter-Glo 72 h.

Structures are written as SMILES. The source made the active and inactive calls.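 The calls were made as follows, unless noted: active = compounds whose cell count with miR-34 switched on is under 0.7 times the count with it off; inactive = the rest.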 *1 amine or outer side, *2 acyl side, *3 side chain or, on linkers, in order; H or OH if unused. Where a SMILES comes first, the peptide text is derived from it. Bridges are numbered along the chain shown (N, C = ends). [ ]: non-standard residue; d: D form. The star is where a group is joined. ξ: configuration not given here. pTerphenylCO(4''-OnC5H11) = CCCCCOc1ccc(-c2ccc(-c3ccc(C(=O)*)cc3)cc2)cc1; ξOrn(4,5-diOH) = O=C(C(CC(O)C(O)N[*:3])N[*:1])[*:2]; ξhTyr(βξ-OH,γξ-OH) = NC(C(=O)O)C(O)C(O)c1ccc(O)cc1; ξPro(3ξ-OH,4ξ-Me) = CC1CNC(C(=O)O)C1O; Hyp = O=C(O)[CH]1C[CH](O)CN1

These results are taken from PubChem BioAssay.

The term inhibition denotes the change of the read-out against control, counted positive when it falls.

On to `CCNc1nc2c(ncn2[C@H]2C[C@H](O)[C@@H](CO)O2)c(=O)[nH]1`, for which the inhibition in assay [1] was -2% (inactive). Further, the fluorescence ratio (interference) in assay [2] was 1 (inactive). For the same compound, the fold change in assay [3] (setting [8]) is 0.97 (inactive); in assay [3] (setting [9]), 1.78. For the same compound, the cell count in assay [3] (setting [10]) is 9970; in assay [3] (setting [11]) it was 10300. The compound was called inactive in assay [4]. Further, in assay [5], the z-score was -0.005 (inactive).

As for `CNCc1ccc(C)c(NC(=O)c2ccc(Nc3nc(-c4ccccc4)c4ccccc4n3)cc2)c1`, the values for the fold change in assay [3] (setting [8]) and in assay [3] (setting [9]) were 0.989 (inactive) and 0.59, respectively. The cell count stood at 6570 in assay [3] (setting [10]) and 6650 in assay [3] (setting [11]). In addition, the z-score is -0.615 (inactive) in assay [6] (setting [12]) and -0.107 in assay [6] (setting [13]).

As for `C[C@@H]1COc2c(N3CCN(C)CC3)c(F)cc3c(=O)c(C(=O)O)cn1c23`, the fold change in assay [3] (setting [8]) is 0.906 (inactive); in assay [3] (setting [9]), 0.634. The cell count amounted to 8330 in assay [3] (setting [10]) and 9190 in assay [3] (setting [11]). In addition, the figures for the z-score in assay [6] (setting [12]) and in assay [6] (setting [13]) were -0.0742 (inactive) and 0.213, respectively.

`CC(C)c1cccc(C(C)C)c1N1C(=O)c2ccc(O)cc2C1=O`: the inhibition in assay [1] was 0% (inactive). In addition, the fluorescence ratio (interference) in assay [2] was 0.9 (inactive). Further, the fold change in assay [3] (setting [8]) was 1.39 (inactive); in assay [3] (setting [9]) it was 0.841. The cell count is 1810 in assay [3] (setting [10]) and 1300 in assay [3] (setting [11]). In assay [4], the compound was classed as inactive. Moreover, the z-score in assay [5] was 0.3 (inactive).

As for `CCCCCOc1ccc(-c2ccc(-c3ccc(C(=O)NC4CC(O)C(O)NC(=O)C5C(O)C(C)CN5C(=O)C(C(C)O)NC(=O)C(C(O)C(O)c5ccc(O)cc5)NC(=O)C5CC(O)CN5C(=O)C(C(C)O)NC4=O)cc3)cc2)cc1` (stereo not drawn) ({pTerphenylCO(4''-OnC5H11)}-[ξOrn(4,5-diOH)]T[Hyp][ξhTyr(βξ-OH,γξ-OH)]T[ξPro(3ξ-OH,4ξ-Me)]; lactam 1-C; configuration not given here), the fold change in assay [3] (setting [8]) was 0.963 (inactive); in assay [3] (setting [9]), 0.515. For the same compound, the values for the cell count in assay [3] (setting [10]) and in assay [3] (setting [11]) were 5590 and 5810, respectively. In addition, the values for the z-score in assay [6] (setting [12]) and in assay [6] (setting [13]) were 0.0456 (inactive) and -0.136, respectively.

In the case of `CC(C)(C)[N+]([O-])=Cc1ccc(S(=O)(=O)O)cc1S(=O)(=O)O`, the fold change in assay [3] (setting [8]) is 0.908 (inactive); in assay [3] (setting [9]), 1.03. The cell count is 9880 in assay [3] (setting [10]) and 10900 in assay [3] (setting [11]). For the same compound, the results for the z-score in assay [6] (setting [12]) and in assay [6] (setting [13]) were -0.368 (inactive) and 0.732, respectively.

For `CC1=C(C(=O)OC2CCCCC2)C(c2ccc([N+](=O)[O-])cc2)C2=C(CC(C)(C)CC2=O)N1` (stereo not given), the results for the fold change in assay [3] (setting [8]) and in assay [3] (setting [9]) were 1.46 (inactive) and 0.547, respectively. The cell count in assay [3] (setting [10]) was 1480; in assay [3] (setting [11]) it was 1010. For the same compound, the z-score in assay [6] (setting [12]) was -0.282 (inactive); in assay [6] (setting [13]), -2.79.

Take `O=C(Nc1ccc(S(=O)(=O)Nc2ccccc2Cl)c(Cl)c1)c1ccccn1`: the fold change is 0.91 (inactive) in assay [3] (setting [8]) and 0.513 in assay [3] (setting [9]). In addition, the results for the cell count in assay [3] (setting [10]) and in assay [3] (setting [11]) were 8160 and 8970, respectively. Besides, the z-score in assay [6] (setting [12]) was -0.368 (inactive); in assay [6] (setting [13]), -0.0416.

`COc1cccc2c1C(=O)c1c(O)c3c(c(O)c1C2=O)C[C@@](O)(C(=O)CO)C[C@@H]3OC1CC(N)C(OC2CCCCO2)C(C)O1` (stereo not given in full): the fold change was 1.07 (inactive) in assay [3] (setting [8]) and 1.21 in assay [3] (setting [9]). Besides, the cell count in assay [3] (setting [10]) is 1240; in assay [3] (setting [11]), 1150. For the same compound, the z-score in assay [6] (setting [12]) is 3.19 (active); in assay [6] (setting [13]), -0.724.

With `COC1=CC(=O)CC(C)[C@@]12Oc1c(Cl)c(OC)cc(OC)c1C2=O` (stereo not given in full), the fold change was 0.974 (inactive) in assay [3] (setting [8]) and 0.639 in assay [3] (setting [9]). For the same compound, the values for the cell count in assay [3] (setting [10]) and in assay [3] (setting [11]) were 8290 and 8510, respectively. The figures for the z-score in assay [6] (setting [12]) and in assay [6] (setting [13]) were -0.169 (inactive) and -0.138, respectively.

Take `COc1cc(N)c(Cl)cc1C(=O)OCCN1CCCCC1`: the inhibition in assay [1] was -5% (inactive). The fluorescence ratio (interference) in assay [2] was 1 (inactive). The fold change in assay [3] (setting [8]) was 1.11 (inactive); in assay [3] (setting [9]), 1.42. The cell count in assay [3] (setting [10]) was found to be 10600; in assay [3] (setting [11]), 9550. Also, the result in assay [4] was inactive. Further, in assay [5], the z-score is 0.695 (inactive).

For `NC(=O)c1ncn(C2OC(CO)C(O)C2O)c1N` (stereo not given), the fold change was 0.801 (inactive) in assay [3] (setting [8]) and 0.953 in assay [3] (setting [9]). Moreover, the values for the cell count in assay [3] (setting [10]) and in assay [3] (setting [11]) were 7500 and 9360, respectively. In addition, the values for the z-score in assay [6] (setting [12]) and in assay [6] (setting [13]) were 0.179 (inactive) and 0.0953, respectively.

As for `c1ccc2c(c1)CC(N1CCN(c3cccc4c3OCCO4)CC1)C2`, the inhibition in assay [1] was -2% (inactive). In addition, the fluorescence ratio (interference) in assay [2] was 1 (inactive). In addition, the fold change is 1.01 (inactive) in assay [3] (setting [8]) and 1.01 in assay [3] (setting [9]). Moreover, the cell count stood at 8000 in assay [3] (setting [10]) and 7890 in assay [3] (setting [11]). Further, the compound was classed as inactive in assay [4]. Further, the z-score in assay [5] was 0.255 (inactive).

Take `CC(=O)O[C@H]1Cc2ccccc2N(C(N)=O)c2ccccc21`: the inhibition in assay [1] is -4% (inactive). In addition, in assay [2], the fluorescence ratio (interference) is 1 (inactive). Also, the results for the fold change in assay [3] (setting [8]) and in assay [3] (setting [9]) were 0.953 (inactive) and 1.06, respectively. Besides, the figures for the cell count in assay [3] (setting [10]) and in assay [3] (setting [11]) were 10000 and 10500, respectively. Besides, in assay [4], the compound was classed as inactive. Besides, the z-score in assay [5] was 0.61 (inactive).

Regarding `CN(CC1COCCO1)S(=O)(=O)Nc1ccc2ccc3ncc(-c4cnn(C)c4)cc3c(=O)c2c1` (stereo not given), the fold change was 0.745 (inactive) in assay [3] (setting [8]) and 1.24 in assay [3] (setting [9]). For the same compound, the cell count was determined as 3290 in assay [3] (setting [10]) and 4410 in assay [3] (setting [11]). Further, the z-score in assay [6] (setting [12]) is 4.55 (active); in assay [6] (setting [13]), 2.15.

In the case of `CCC1C(=O)N(C)c2cnc(Nc3ccc(C(=O)NC4CCN(C)CC4)cc3OC)nc2N1C1CCCC1` (stereo not given), the fold change in assay [3] (setting [8]) was 1.18 (inactive); in assay [3] (setting [9]) it was 0.761. Also, the cell count in assay [3] (setting [10]) came out at 1360; in assay [3] (setting [11]), 1150. The z-score was 1.18 (inactive) in assay [6] (setting [12]) and -1.35 in assay [6] (setting [13]).

Turning to `CC(=O)O[C@@]1(C(C)=O)CC[C@H]2[C@@H]3CC(C)C4=CC(=O)CC[C@]4(C)[C@@H]3CC[C@@]21C` (stereo not given in full), the fold change in assay [3] (setting [8]) was 0.92 (inactive); in assay [3] (setting [9]), 0.806. Also, the cell count in assay [3] (setting [10]) was 7550; in assay [3] (setting [11]) it was 8200. Further, the values for the z-score in assay [6] (setting [12]) and in assay [6] (setting [13]) were -0.365 (inactive) and -0.106, respectively.

Consider `NC[C@@H]1O[C@H](c2ccccc2)Cc2c1ccc(O)c2O`, for which the inhibition in assay [1] was -3% (inactive). In addition, the fluorescence ratio (interference) in assay [2] was 0.9 (inactive). In addition, the fold change in assay [3] (setting [8]) was 0.966 (inactive); in assay [3] (setting [9]), 1.26. Further, the cell count in assay [3] (setting [10]) turned out to be 9490; in assay [3] (setting [11]), 9820. The outcome in assay [4] was inactive. Further, the z-score in assay [5] was -1.3 (inactive).

Consider `CCN(CC)CCNC(=O)c1ccc(NS(C)(=O)=O)cc1`, for which, in assay [1], the inhibition is -2% (inactive). Also, in assay [2], the fluorescence ratio (interference) was 1.1 (inactive). Further, the fold change in assay [3] (setting [8]) was 1.02 (inactive); in assay [3] (setting [9]), 0.826. For the same compound, the cell count in assay [3] (setting [10]) is 10400; in assay [3] (setting [11]) it was 10100. The result in assay [4] was inactive. Also, the z-score in assay [5] was 0.325 (inactive).

`CCC(=O)NCCC1CCc2ccc3c(c21)CCO3` (stereo not given): the values for the fold change in assay [3] (setting [8]) and in assay [3] (setting [9]) were 0.931 (inactive) and 4.33, respectively. For the same compound, the values for the cell count in assay [3] (setting [10]) and in assay [3] (setting [11]) were 8720 and 9370, respectively. Further, the z-score in assay [6] (setting [12]) was -0.89 (inactive); in assay [6] (setting [13]), 0.046.

As to `O=C1CN(/N=C/c2ccc(-c3ccc([N+](=O)[O-])cc3)o2)C(=O)N1`, the period change in assay [7] was 0.19 h (inactive). The fold change in assay [3] (setting [8]) was 0.852 (inactive); in assay [3] (setting [9]) it was 0.844. Moreover, the cell count in assay [3] (setting [10]) came out at 3600; in assay [3] (setting [11]) it was 4220. The result in assay [4] was inactive.
